Test results published in PubChem BioAssay (NCI).
This is part of a sample that, as a whole, favours compounds with a hit. Of some 83,000 tested, about 20% had one in any assay.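 Negative percent growth values reflect cell death: -40 means 40% of the cells present at the start died, and -100 means all died.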 Unmarked numbers belong to inactive results. Activity calls are given as the source filed them. The calls were made as follows: active = growth percent below 10; inactive = the rest.

The molecules below were run on HT29 colon (assay: NCI-60 one-dose screen, 48 h (100 = growth as untreated, 0 = no growth, -100 = all killed)). Conditions: 10 µM unless noted.

Structure (SMILES)	growth
O=C(NC(=S)Nc1cccc(NC(=S)NC(=O)c2ccccc2)c1)c1ccccc1	74.1%
COc1cc(C(=O)Nc2ccc(-c3nc4ccccc4[nH]3)cc2)cc(OC)c1OC	14.8%
CN(C)c1ccc(N=Cc2ccc(N3CCOCC3)cc2)cc1	84.2%
Cc1ccc(C)c(-c2csc(Nc3ccc(C)c(C)c3)n2)c1	4.56% (active)
COc1ccc(-c2nsc3c2NC(=O)CC3c2ccsc2)cc1 (stereo not given)	0.633% (active)
O=C(NCCCN1CCC(N2CCCCC2)CC1)C1=Cc2cc(Br)ccc2OC1	17.9%
CN1CCN(Cc2ccc(C(=O)Nc3cncc(C#Cc4cnc5cccnn45)c3)cc2C(F)(F)F)CC1	23%
Cc1ccccc1CNC(=O)C1CN(c2ccc(Cl)cc2)N(c2ccc(Cl)cc2)C1=O (stereo not given)	77%
Cc1sc2ncn(CC(=O)Nc3ccc(S(N)(=O)=O)cc3)c(=O)c2c1C	107%
Fc1cccc(COc2ccc(Nc3ncnc4onc(-c5ccccc5)c34)cc2)c1	3.86% (active)
Clc1ncccc1Nc1ccc2nnc(-c3ccncc3)n2n1	110%
CCc1ccc(CNCC(O)c2ccccc2)cc1 (stereo not given)	28.7%
COc1ccc2oc(=O)cc(Cn3cc(Cn4cnc5c4c(=O)n(C)c(=O)n5C)nn3)c2c1	99%
COc1ccc(N(C)c2nc(N)nc3sc4c(c23)CCCC4)cc1	-4.37% (active)
O=C(NCc1ccccc1)C1CN(c2ccc(Cl)cc2)N(c2ccc(Cl)cc2)C1=O (stereo not given)	48.8%
